Sampled rows, rich in hits. Any-hit rate of the full collection: about 9.4%.
AMA1-RON2 inh: qHTS for Inhibitors of AMA1-RON; Towards Development of Antimalarial Drug Lead: Primary Screen | Plasmodium falciparum AMA1 (3D7) - RON2 peptide interaction | AlphaScreen AMA1-biotinylated RON2 peptide binding | Potency, µM (top dose mostly 58.2 µM), usual class: inhibitors | hit rate 0.2% among 360,000; further: nearly all actives have a fitted effect of over 45% in size
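AMA1 (3D7) with his tag at 25 nM final met compounds first, then biotinylated RON2 peptide at 25 nM; detection used donor plus acceptor beads, 10 µg/mL apiece, read by AlphaScreen after 30 min at room temperature.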
SARS PLP yeast: qHTS of Yeast-based Assay for SARS-CoV PLP; AID 485353, 2010; hit rate 0.19% among 330,000; Potency, µM (titrated, usually from 32.9 µM), actives largely listed as activators; S. cerevisiae expressing SARS-CoV PLpro, growth rescue; calls by dose curve; further: nearly all actives have a fitted effect of over 55% in size
Pf growth 96h: Primary qHTS for delayed death inhibitors of the malarial parasite plastid, 96 hour incubation; P. falciparum luciferase reporter growth, 96 h; Potency, µM (titrated, usually from 28.7 µM), actives largely listed as inhibitors; hit rate 6.9% among 320,000
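Erythrocytes infected with luciferase-expressing P. falciparum were dispensed at 2% hematocrit and 0.05% parasitemia (final), then incubated with compounds 96 hours at 37 C in 5% CO2. Luminescence after detection reagent addition reported growth.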
Pf growth 48h: Primary qHTS for delayed death inhibitors of the malarial parasite plastid, 48 hour incubation | P. falciparum luciferase growth in erythrocytes, 48 h | Potency, µM (titrated, usually from 28.7 µM), hits mostly inhibitors | hit rate 5.9% among 310,000 | AID 504832, 2011
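Luminescence readout; reporter = integrated firefly luciferase in P. falciparum. RBC culture at 2% hematocrit, 0.1% parasitemia final, 37 C/5% CO2; decreased signal taken as growth inhibition.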
A number is an active result; i = inactive; ? = inconclusive; nt = not tested or not shown. Unless noted, the call rests on the fitted dose curve; in most records, active means well fitted curve in the direction sought with a large enough effect; inconclusive means small, poorly fitted or top-dose-only effect, or another doubt; inactive means no such curve, though single readings can be large; an effect the other way counts as inactive or inconclusive.

SMILES	AMA1-RON2 inh	SARS PLP yeast	Pf growth 96h	Pf growth 48h
COCCCNC(=O)c1cc(S(=O)(=O)N2CCOCC2)ccc1SCc1cccc(OC)c1OC	i	i	?	i
O=C(Nc1ccc2oc(-c3cccc(F)c3)nc2c1)c1ccccc1F	i	i	nt	i
Cc1ccc(C)c(Cn2c(=O)c3c(nc4n3CCN4Cc3ccco3)n(C)c2=O)c1	i	i	?	8.3µM
COc1ccc(N2CCN(C(=O)CCCC3=NS(=O)(=O)c4ccccc4N3)CC2)cc1	i	i	?	?
Cc1ccc(C(NC(=O)c2cccc(S(=O)(=O)N3CCN(C)CC3)c2)c2ccccc2)cc1 (configuration not stated)	i	i	?	15µM
CCC(=O)N1CCc2cc(Br)cc(S(=O)(=O)N3CCC(C(=O)NC(C)C)CC3)c21	i	i	i	6.6µM
Cc1ccc(S(=O)(=O)NCc2ccccn2)c(C)c1C	i	i	i	i
O=C(NCc1ccco1)C12CC3CC(CC(C3)C1)C2	i	i	i	?
Cc1cc(C)cc(NC(=S)/N=C(\N)Nc2nc(C)c3ccccc3n2)c1	i	?	13.1µM	?
CC(=O)c1ccc([C@H]2C[C@@]34CN(C(=O)OC(C)(C)C)S(=O)(=O)[C@H]3C[C@H]2O4)cc1	i	i	i	i
O=C1C=C(c2cc(Cl)cc(Cl)c2)C[C@@H](c2ccc3c(c2)OCO3)C1	i	i	?	?
CCCCCCNC(=O)c1cccc(-c2ccc(C)c3ccccc23)n1	i	i	?	?
Cc1ccccc1CN1C(=O)c2ccccc2Sc2ccc(C(=O)NCCN3CCOCC3)cc21	i	i	?	8.3µM
CCN(Cc1ccccc1)C(c1cccs1)c1nnnn1C1CCCCC1 (configuration not stated)	i	i	i	9.28µM
CCOC(=O)Nc1ccc([N+](=O)[O-])cc1OC	i	nt	nt	nt
O=C1/C(=C\c2ccc(Br)o2)SC(=Nc2ccccc2)N1c1ccccc1	?	i	9.28µM	?
COc1ccc(OC)c(C2CC(=O)N3CN(c4ccc(C)c(Cl)c4)CSC3=C2C#N)c1 (configuration not stated)	i	i	?	nt
COc1ccc(C(=O)CN2C(=O)NC3(CCc4ccccc43)C2=O)cc1 (configuration not stated)	i	i	i	i
C=CCn1c(=O)/c(=C/c2cc(OC)c(OC)c(OC)c2)s/c1=C(/C#N)c1nc2ccccc2n1C	i	i	i	5.2µM
CCC(=O)Nc1cccc(C2=NOC3(C2)C[C@H](C(N)=O)N(C(=O)c2ccc(Cl)cc2)C3)c1 (some centres not stated)	i	i	i	?
CCn1cc(C(=O)O)c(=O)c2cnc(N3CCN(C(=S)Nc4ccccc4Cl)CC3)nc21	i	i	0.83µM	0.37µM
Cn1c(/C(C#N)=C/c2ccncc2)nc2ccccc21	i	i	i	i
COc1ccc(NC(=O)c2cccc(S(=O)(=O)N3CCN(c4ccccc4)CC3)c2)c(OC)c1	i	i	?	10µM
Cc1ccc(/C=C\c2nccc3c2[nH]c2ccccc23)cc1	i	i	?	2.6µM
COc1ccc(C)cc1S(=O)(=O)N(CC(=O)NCc1ccc(Cl)cc1)Cc1ccccc1	i	i	11.7µM	nt
SMILES	AMA1-RON2 inh	SARS PLP yeast	Pf growth 96h	Pf growth 48h
CSc1ccccc1C(=O)Nc1cccc(C)c1	i	i	i	nt
CCO[C@@H]1OC(C(=O)N2CCN(C)CC2)=C[C@H](c2csc3ccccc23)[C@H]1CCCO	i	i	?	?
COc1cc2c(-c3ccc(O)cc3)nc3c(c(C)nn3-c3ccccc3)c2cc1OC	i	i	i	15µM
Cc1[nH]c2ccccc2c1C(=O)COC(=O)c1cccc(S(=O)(=O)N2CCCCC2)c1	i	i	?	?
O=[N+]([O-])c1cnn(-c2nc(-c3cccs3)cc(C(F)(F)F)n2)c1	i	i	?	10µM
CC1CCCCN1C(=S)NC(=O)c1cc(Br)ccc1Cl (configuration not stated)	i	i	13.1µM	?
CC(=O)Nc1ccc(SCC(=O)OCC(=O)NC(=O)NCc2ccco2)cc1	i	i	9.3µM	i
CC(=O)NC1=NN(C(C)=O)C(C)(c2ccc3ccccc3c2)S1 (configuration not stated)	i	?	i	2.9µM
Cc1ccc(NC(=S)N=Nc2c(O)[nH]c3ccccc23)cc1	i	i	1.85µM	5.22µM
Cc1c(C(c2ccccc2O)c2c(C)n(C)n(-c3ccccc3)c2=O)c(=O)n(-c2ccccc2)n1C	i	i	i	?
O=C1NCCCCC1NS(=O)(=O)c1ccccc1 (configuration not stated)	i	i	i	i
CCCCC(=O)Nc1nn(CC)c2nc3c(C)cccc3cc12	i	i	?	nt
O=C(CSC1c2ccccc2C(=O)N1c1ccccc1)N1CCOCC1 (configuration not stated)	i	i	i	i
O=C(Nc1nccs1)c1ccc(F)c(S(=O)(=O)N2CCOCC2)c1	i	i	i	i
COc1ccc(CCN2CN(S(=O)(=O)c3ccccc3)c3nc4ccccc4nc32)cc1OC	i	i	?	?

Screening results as filed in PubChem BioAssay.
